Data on 5 compounds can be found in PubChem BioAssay.

Calls of active or inactive are those of the source.

Assay [1] is described as follows: small molecules captured by biotinylated probe aFSTL3 – biochemical, small-molecule microarray, fluorescence 635/667, stem cell growth factor project, primary screen (AID 1064).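 Also: measures binding of the biotinylated anti-FSTL3 antibody to printed compounds.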 The settings on record: higher = more signal.
Assay [2] in a line: binders from COS7 lysate, DM2A8 probe, primary screen, torsin A project, cell lysate, small-molecule microarray, fluorescence 635/667 (AID 1065). The settings on record: higher = more signal, COS7 lysate expressing mutant human TOR1A.
The nature of assay [3]: small molecules captured by biotinylated probe aFGF2 – biochemical, small-molecule microarray, fluorescence 635/667, stem cell growth factor project, primary screen (AID 1067).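 Also: measures binding of biotinylated aFGF2 protein to printed compounds on slides; z-score merges feature fluorescence and signal-to-noise across triplicate slides.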 The settings on record: higher = more signal.
Assay [4] is described as follows: small molecules captured by biotinylated probe aFGF10 – biochemical, small-molecule microarray, fluorescence 635/667, stem cell growth factor project, primary screen (AID 1071).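 Also: score merges 667 nm spot intensity and signal to noise from triplicate slides.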 The settings on record: higher = more signal.
Assay [5] deals with Neurogenic locus notch homolog protein 2 (Homo sapiens) (UniProt Q04721). Kind of assay: small molecules binding Notch2 protein – biochemical, small-molecule microarray, 635 nm fluorescence, stem cell growth factors, primary screen (AID 1073). The settings on record: higher = more signal.
Chain of Neurogenic locus notch homolog protein 2 (Homo sapiens) (Q04721 whole entry, looked up, canonical isoform): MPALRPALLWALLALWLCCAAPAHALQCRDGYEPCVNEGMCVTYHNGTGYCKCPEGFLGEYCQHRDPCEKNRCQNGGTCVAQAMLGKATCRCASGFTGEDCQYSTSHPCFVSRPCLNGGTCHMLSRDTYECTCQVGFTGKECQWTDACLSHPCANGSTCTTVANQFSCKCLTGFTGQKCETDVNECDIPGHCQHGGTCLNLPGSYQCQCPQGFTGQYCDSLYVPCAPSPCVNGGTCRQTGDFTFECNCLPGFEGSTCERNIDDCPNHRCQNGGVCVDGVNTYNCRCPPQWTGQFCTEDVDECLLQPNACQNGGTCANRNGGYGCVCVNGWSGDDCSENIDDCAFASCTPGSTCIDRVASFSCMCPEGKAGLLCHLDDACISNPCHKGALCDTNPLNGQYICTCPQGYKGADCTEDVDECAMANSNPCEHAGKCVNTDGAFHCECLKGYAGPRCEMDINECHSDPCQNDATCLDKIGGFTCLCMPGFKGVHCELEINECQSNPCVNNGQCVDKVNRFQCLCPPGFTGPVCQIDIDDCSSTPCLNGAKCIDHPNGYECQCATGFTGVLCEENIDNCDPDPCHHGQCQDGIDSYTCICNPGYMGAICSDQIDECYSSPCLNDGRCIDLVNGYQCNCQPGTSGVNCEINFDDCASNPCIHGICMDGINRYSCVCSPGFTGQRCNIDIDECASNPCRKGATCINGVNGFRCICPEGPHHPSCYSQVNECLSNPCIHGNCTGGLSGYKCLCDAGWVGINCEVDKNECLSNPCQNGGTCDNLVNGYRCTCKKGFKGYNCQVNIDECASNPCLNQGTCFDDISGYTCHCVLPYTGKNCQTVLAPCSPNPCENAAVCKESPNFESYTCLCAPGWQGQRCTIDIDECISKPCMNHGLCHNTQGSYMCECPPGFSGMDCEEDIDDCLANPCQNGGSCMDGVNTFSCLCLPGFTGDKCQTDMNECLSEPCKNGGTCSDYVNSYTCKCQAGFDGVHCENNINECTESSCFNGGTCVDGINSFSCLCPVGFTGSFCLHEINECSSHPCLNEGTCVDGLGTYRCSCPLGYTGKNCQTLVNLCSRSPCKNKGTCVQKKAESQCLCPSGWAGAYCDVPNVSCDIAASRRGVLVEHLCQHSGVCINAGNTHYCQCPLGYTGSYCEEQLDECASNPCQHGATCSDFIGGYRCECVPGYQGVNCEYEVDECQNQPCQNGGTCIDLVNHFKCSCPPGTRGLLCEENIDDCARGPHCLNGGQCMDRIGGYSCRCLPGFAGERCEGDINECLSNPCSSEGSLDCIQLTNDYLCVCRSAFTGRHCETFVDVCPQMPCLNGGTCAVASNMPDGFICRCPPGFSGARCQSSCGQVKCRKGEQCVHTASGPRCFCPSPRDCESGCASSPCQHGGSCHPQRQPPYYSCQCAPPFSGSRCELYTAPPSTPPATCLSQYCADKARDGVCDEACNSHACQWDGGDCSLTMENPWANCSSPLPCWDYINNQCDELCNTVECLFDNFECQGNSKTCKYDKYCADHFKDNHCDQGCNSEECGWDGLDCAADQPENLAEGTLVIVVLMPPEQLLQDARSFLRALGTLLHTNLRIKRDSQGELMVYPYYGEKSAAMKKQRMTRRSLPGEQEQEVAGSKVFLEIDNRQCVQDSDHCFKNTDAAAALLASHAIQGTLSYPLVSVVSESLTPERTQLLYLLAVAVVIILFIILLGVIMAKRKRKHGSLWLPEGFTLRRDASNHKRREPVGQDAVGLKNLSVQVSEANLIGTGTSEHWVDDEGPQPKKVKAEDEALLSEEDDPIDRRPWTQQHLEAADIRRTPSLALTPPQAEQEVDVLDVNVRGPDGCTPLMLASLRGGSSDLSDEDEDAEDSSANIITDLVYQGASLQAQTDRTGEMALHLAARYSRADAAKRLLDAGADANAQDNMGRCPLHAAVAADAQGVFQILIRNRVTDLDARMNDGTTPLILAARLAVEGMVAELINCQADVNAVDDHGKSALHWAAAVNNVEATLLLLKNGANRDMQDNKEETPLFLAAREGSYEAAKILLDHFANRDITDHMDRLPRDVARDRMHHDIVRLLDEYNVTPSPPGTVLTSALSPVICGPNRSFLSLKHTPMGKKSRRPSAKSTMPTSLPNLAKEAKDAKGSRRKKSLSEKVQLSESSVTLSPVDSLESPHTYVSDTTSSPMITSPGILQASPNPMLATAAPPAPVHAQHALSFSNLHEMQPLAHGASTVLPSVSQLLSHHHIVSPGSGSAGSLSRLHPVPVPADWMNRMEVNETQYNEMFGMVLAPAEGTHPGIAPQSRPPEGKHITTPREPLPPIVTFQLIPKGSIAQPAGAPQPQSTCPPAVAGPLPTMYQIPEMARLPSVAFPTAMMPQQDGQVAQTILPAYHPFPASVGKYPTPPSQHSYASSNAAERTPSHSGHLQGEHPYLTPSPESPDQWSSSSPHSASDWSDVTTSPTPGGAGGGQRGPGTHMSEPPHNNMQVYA
Assay [6] concerns the target Pro-neuregulin-1, membrane-bound isoform (Homo sapiens) (UniProt Q02297). Description: small molecules binding neuregulin-1 protein – biochemical, small-molecule microarray, fluorescence 635/667, psychiatric disease protein project, primary screen (AID 1075).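 Also: score combines 667 nm spot fluorescence with signal to noise.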 The settings on record: NRG1 binding, 635 nm fluorescence, higher = more signal.
For assay [7], the system named is Neuregulin-1 EGF-like domain. Description: small molecules binding NRG1 EGF domain – biochemical, small-molecule microarray, 635 nm fluorescence, primary screen (AID 1081).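 Also: binding of the protein to compounds printed on small-molecule microarray slides.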 The settings on record: higher = more signal.
Assay [8] is described as follows: FRG1 expression reporter modulators in myotubes – cell-based, C2C12 myotubes, firefly/Renilla luciferase, luminescence, FRG1 inhibition for FSHD, primary screen (AID 1084). The settings on record: FRG1 promoter luciferase, higher = more signal, called active from +8 up or from −8 down.
Assay [9] is described as follows: small molecules captured by biotinylated probe aFST – biochemical, small-molecule microarray, fluorescence 635/667, stem cell growth factor project, primary screen (AID 1086).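 Also: score merges 667 nm fluorescence with signal-to-noise of each printed compound spot.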 The settings on record: higher = more signal.
Assay [10] in a line: binders of probe aHhip on microarray, primary screen, stem cell growth factor project, biochemical, small-molecule microarray, fluorescence 635/667 (AID 1087).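 Also: score merges spot fluorescence at 667nm with spot signal to noise ratio.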 The settings on record: higher = more signal.
The test system of assay [11] is PRMT1 (protein arginine N-methyltransferase 1). Description: small molecules binding arginine methyltransferase PRMT1 – biochemical, small-molecule microarray, 635 nm fluorescence, primary screen (AID 1088).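 Also: binding of Prmt1 protein to compounds spotted on small-molecule microarray slides.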 The settings on record: higher = more signal.
The nature of assay [12]: growth effects on S. cerevisiae YJM789 – YJM789 clinical isolate, OD600, 24 h, basal, primary screen (AID 1089).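 Also: growth of clinical yeast isolate S. cerevisiae YJM 789 seeded 1000 cells per well; test concentration not given here.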 The settings on record: higher = more signal, called active from +8 up or from −8 down.
Assay [13] can be described thus: S. pombe growth modifiers, basal conditions – strain 972, OD600, 24 h, no modulator, primary screen (AID 1090).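 Also: basal condition with compound alone and no growth modifier present; test concentration not given here.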 The settings on record: S. pombe 972 growth, higher = more signal, called active from +8 up or from −8 down.
Assay [14] in a line: budding yeast growth modifiers under rapamycin – strain BY4716, OD600, 96 h, primary screen (AID 1091). Also: test concentration not given here. The settings on record: S. cerevisiae BY4716 + rapamycin, higher = more signal, called active from +8 up or from −8 down.
The target of assay [15] is Torsin-1A-interacting protein 2 (Homo sapiens) (UniProt Q8NFQ8). Kind of assay: small molecules binding lysate-expressed LULL1 – cell lysate, human LULL1 lysate, 635/667 nm fluorescence, primary screen (AID 1092).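 Also: probe is lysate of COS7 cells overexpressing human LULL1; score merges per-feature 667 nm fluorescence with signal-to-noise.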 The settings on record: small-molecule microarray, hLULL1 lysate binding, 635 nm fluorescence; higher = more signal.
Chain of Torsin-1A-interacting protein 2 (Homo sapiens) (Q8NFQ8 whole entry, looked up): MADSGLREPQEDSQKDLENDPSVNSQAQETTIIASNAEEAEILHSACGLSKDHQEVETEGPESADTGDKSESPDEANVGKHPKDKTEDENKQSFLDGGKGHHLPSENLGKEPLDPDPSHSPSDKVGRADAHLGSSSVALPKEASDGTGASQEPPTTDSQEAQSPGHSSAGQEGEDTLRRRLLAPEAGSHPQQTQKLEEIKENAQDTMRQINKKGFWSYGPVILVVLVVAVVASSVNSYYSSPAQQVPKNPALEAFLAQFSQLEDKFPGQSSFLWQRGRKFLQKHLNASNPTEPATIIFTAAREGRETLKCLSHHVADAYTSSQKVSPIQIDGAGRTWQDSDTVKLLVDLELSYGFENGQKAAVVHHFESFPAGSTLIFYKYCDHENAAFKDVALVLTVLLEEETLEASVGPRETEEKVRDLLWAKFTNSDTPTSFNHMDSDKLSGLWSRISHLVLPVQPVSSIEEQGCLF
Assay [16] in a line: optical density change of DRC41 E. coli – strain DRC41, OD650, 24 h, E. coli filamentation project, primary screen (AID 1093).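 Also: MC1000 strain lacking acrAB efflux and sulA so SOS filamentation is blocked; test concentration not given here.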 The settings on record: E. coli DRC41 growth, higher = more signal, called active from +8 up or from −8 down.
A short description of assay [17]: probe aLefty2 binding to arrayed compounds – biochemical, biotinylated probe, 635/667 nm fluorescence, primary screen (AID 1094).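 Also: score merges spot fluorescence near 667 nm with spot signal-to-noise ratio.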 The settings on record: small-molecule microarray, higher = more signal.
The subject of assay [18] is Noggin (protein binding on small-molecule microarray). Kind of assay: small molecules binding Noggin protein – biochemical, 635/667 nm fluorescence, primary screen (AID 1095).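 Also: score merges 667 nm feature fluorescence with signal to noise over triplicate slides.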 The settings on record: 635 nm fluorescence, higher = more signal.
Assay [19] deals with Neurogenic locus notch homolog protein 3 (Homo sapiens) (UniProt Q9UM47). Kind of assay: small molecules binding NOTCH3 protein – biochemical, 635/667 nm fluorescence, primary screen (AID 1096). The settings on record: small-molecule microarray, 635 nm fluorescence, higher = more signal.
The nature of assay [20]: probe aEGFR binding to arrayed compounds – biochemical, biotinylated probe, 635/667 nm fluorescence, primary screen (AID 1097).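 Also: probe is a biotinylated anti-EGFR antibody binding compounds printed on slides; score combines fluorescence near 667 nm and signal to noise of each spot.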 The settings on record: small-molecule microarray, higher = more signal.

Chain of Pro-neuregulin-1, membrane-bound isoform (Homo sapiens) (Q02297 whole entry, looked up, the tested form may be a part, canonical isoform): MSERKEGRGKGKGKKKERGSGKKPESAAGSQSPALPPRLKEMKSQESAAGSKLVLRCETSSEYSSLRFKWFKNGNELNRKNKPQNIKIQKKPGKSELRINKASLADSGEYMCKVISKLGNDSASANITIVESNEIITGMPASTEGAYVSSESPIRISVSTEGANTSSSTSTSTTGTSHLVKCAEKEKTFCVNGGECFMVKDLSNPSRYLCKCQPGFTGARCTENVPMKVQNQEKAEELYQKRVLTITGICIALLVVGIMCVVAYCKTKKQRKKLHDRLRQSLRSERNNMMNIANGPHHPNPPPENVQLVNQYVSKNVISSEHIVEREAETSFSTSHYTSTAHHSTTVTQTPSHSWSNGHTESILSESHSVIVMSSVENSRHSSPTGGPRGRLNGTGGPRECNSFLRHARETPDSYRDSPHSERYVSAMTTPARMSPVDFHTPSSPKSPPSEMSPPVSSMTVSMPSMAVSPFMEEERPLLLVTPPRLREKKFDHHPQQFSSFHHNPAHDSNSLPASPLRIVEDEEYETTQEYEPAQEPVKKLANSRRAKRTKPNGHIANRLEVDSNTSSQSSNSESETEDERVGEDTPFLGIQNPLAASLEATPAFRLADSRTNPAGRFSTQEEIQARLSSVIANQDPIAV

Take `CCOC(=O)C[C@H]1[C@H](OC(=O)Cc2ccc3c(c2)OCO3)[C@@H](NC(=O)c2ccc(-c3ccccc3)cc2)c2cc(OCCCO)ccc2N1C(=O)c1ccccc1`: the composite z-score was -0.386 in assay [1]; -0.0093 in [2]; -0.0144 in assay [3]; 0.585 in assay [4]; 0.537 in [5]; 0.371 in assay [6]. For the same compound, the composite z-score was 0.797 in [7]; 0.239 in assay [9]; -0.374 in [10]; 0.869 in assay [11]; 1.81 in assay [15]; -0.137 in assay [17]. Also, the composite z-score in assay [18] was 0.267; in assay [19], 0.643; in assay [20] it was 0.0027. The z-score in assay [8] was -3.42 (inactive); in assay [12], 0.22 (inactive); in assay [13] it was -0.661 (inactive); in [14], 0.712 (inactive); in assay [16] it was 1.96 (inactive).

As to `C=C(COC)C(=O)CC[C@H](OC(C)=O)c1cccc(OCCO)c1`, the composite z-score is -0.0206 in assay [1]; 1.66 in assay [2]; -0.0767 in assay [3]; 0.553 in assay [4]; -0.844 in assay [5]; -0.13 in assay [6]. Also, the composite z-score in [7] is -0.208; in [9] it was -0.392; in assay [10], -0.291; in [11], 0.591; in [15], 0.118; in assay [17], -0.158. In addition, the values for the composite z-score in assay [18], in assay [19] and in assay [20] were 1.03, -0.902 and -0.263, respectively. In addition, the z-score in assay [8] was 0.39 (inactive); in assay [12] it was 0.513 (inactive); in [13], -1.34 (inactive); in [14], -0.0523 (inactive); in [16], 0.896 (inactive).

As for `COc1ccc(C#Cc2ccc3c(c2)[C@]2(C(=O)N3)[C@H](C(=O)NC[C@H](O)c3ccccc3)[C@H]3C(=O)O[C@H](c4ccccc4)[C@H](c4ccccc4)N3[C@@H]2c2ccccc2OCCO)cc1`, the composite z-score is -0.185 in [1]; 0.324 in [2]; 0.0128 in assay [3]; 0.688 in [4]; 1.29 in assay [5]; 1.56 in assay [6]. Further, the composite z-score was 1.19 in [7]; 0.653 in assay [9]; -0.0994 in [10]; 1.54 in [11]; 2.94 in [15]; 0.0179 in [17]. Also, the composite z-score in [18] is 1.4; in [19], 1.06; in assay [20] it was -0.0192. Moreover, the z-score in [8] was 0.162 (inactive); in assay [12], 2.23 (inactive); in assay [13] it was 2.01 (inactive); in [14], 4.39 (inactive); in assay [16], 0.413 (inactive).

Take `CCOc1cc(C(O)C2C=CC3C(=O)N(c4ccccc4)C(=O)C3N2Nc2ccc([N+](=O)[O-])cc2)ccc1O` (stereo not given): the composite z-score in [1] was -0.549; in assay [2], 0.23; in assay [3] it was 0.0139; in assay [4] it was 0.516; in assay [5], 0.796; in assay [6], 0.946. For the same compound, the composite z-score in [7] was 0.943; in assay [9], 0.311; in [10], -0.271; in assay [11] it was 1.07; in assay [15], 3.37; in [17], -0.0534. Further, the composite z-score was 0.0883 in [18], 0.782 in assay [19] and -0.067 in assay [20]. The z-score was -0.374 (inactive) in assay [8]; -0.441 (inactive) in assay [12]; 0.442 (inactive) in [13]; -0.364 (inactive) in [14]; -0.961 (inactive) in assay [16].

`CC(C)N1C(=O)c2ccccc2[C@@H](C(=O)NCCCN(C)C)[C@@H]1c1ccc(CO)cc1`: the composite z-score is 0.878 in assay [1]; -0.194 in [2]; -0.0502 in assay [3]; -0.086 in [4]; 0.102 in assay [5]; 1.78 in assay [6]. Besides, the composite z-score in assay [7] was 1.11; in [9] it was 0.908; in assay [10] it was 0.0066; in assay [11], -0.468; in assay [15], 1.3; in assay [17], 0.196. Further, the composite z-score was -0.879 in assay [18], -0.807 in [19] and -0.0435 in [20]. Further, the z-score is 0.0159 (inactive) in [8]; -0.545 (inactive) in assay [12]; -0.672 (inactive) in assay [13]; -0.181 (inactive) in [14]; -1.04 (inactive) in [16].
